The target of experiment [1] is Bile acid receptor (Homo sapiens) (UniProt Q96RI1). In words: ATG_FXR_TRANS: Attagene TRANS-FACTORIAL HepG2 Assay for Farnesoid X Receptor (FXR) (AID 2282979; active = hit-call score of the fitted dose curve at least 0.9, where 1 is the maximum;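 also: hits raise reporter mRNA above DMSO so AC50 marks FXR activation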). The conditions noted are these: HepG2 Attagene TRANS FXR-GAL4 reporter transcription. The gist of the method:
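Reporter transcripts from transfected HepG2 cells were measured 24 h after dosing, using RT-PCR with capillary electrophoresis of 6-FAM-labelled fragments. The read-out reflects activity of exogenous FXR-Gal4 chimera on GAL4-UAS units, with induction relative to DMSO.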

Experiment [2] can be described thus: ATG_M_06_TRANS: Attagene TRANS-FACTORIAL HepG2 Assay for M06 Transcription Factor (Internal Marker) (AID 2282983; active = hit-call score of the fitted dose curve at least 0.9, where 1 is the maximum). The settings on record: HepG2 Attagene TRANS M06 internal marker reporter. The gist of the method: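 Cells: HepG2, transient multi-reporter transfection. Exposure: 24 h. Detection: RT-PCR, 6-FAM labelling, HpaI digestion (2 h, 37 °C), capillary electrophoresis. Baseline: DMSO.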

The nature of experiment [3]: ATG_M_32_TRANS: Attagene TRANS-FACTORIAL HepG2 Assay for M32 Transcription Factor (Internal Marker) (AID 2282984; active = hit-call score of the fitted dose curve at least 0.9, where 1 is the maximum;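 also: transcript level of a background control reporter unit measured by RT-PCR and capillary electrophoresis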). The conditions noted are these: HepG2 Attagene TRANS M32 internal marker reporter. An outline of the steps:
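Capillary electrophoresis of 6-FAM-labelled reporter fragments gives the signal; data fitted for gain over DMSO negative control. Source: HepG2 cells bearing transient multiple reporter transcription units, 24 h exposure.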

For experiment [4], the target named is Transcriptional activator Myb (Homo sapiens) (UniProt P10242). In words: ATG_Myb_CIS: Attagene CIS-FACTORIAL HepG2 Assay for human Myeloblastosis (Myb) Proto-Oncogene Transcription Factor (AID 2282986). The settings on record: HepG2 Attagene CIS-FACTORIAL Myb reporter transcription; actives raise or lower the signal. The gist of the method: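 In this HepG2 transient-transfection format, cis-regulated reporter mRNA is quantified 24 h post-dosing by RT-PCR with capillary electrophoresis, fitted bidirectionally to DMSO baseline.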
Chain of Transcriptional activator Myb (Homo sapiens) (P10242 whole entry, looked up): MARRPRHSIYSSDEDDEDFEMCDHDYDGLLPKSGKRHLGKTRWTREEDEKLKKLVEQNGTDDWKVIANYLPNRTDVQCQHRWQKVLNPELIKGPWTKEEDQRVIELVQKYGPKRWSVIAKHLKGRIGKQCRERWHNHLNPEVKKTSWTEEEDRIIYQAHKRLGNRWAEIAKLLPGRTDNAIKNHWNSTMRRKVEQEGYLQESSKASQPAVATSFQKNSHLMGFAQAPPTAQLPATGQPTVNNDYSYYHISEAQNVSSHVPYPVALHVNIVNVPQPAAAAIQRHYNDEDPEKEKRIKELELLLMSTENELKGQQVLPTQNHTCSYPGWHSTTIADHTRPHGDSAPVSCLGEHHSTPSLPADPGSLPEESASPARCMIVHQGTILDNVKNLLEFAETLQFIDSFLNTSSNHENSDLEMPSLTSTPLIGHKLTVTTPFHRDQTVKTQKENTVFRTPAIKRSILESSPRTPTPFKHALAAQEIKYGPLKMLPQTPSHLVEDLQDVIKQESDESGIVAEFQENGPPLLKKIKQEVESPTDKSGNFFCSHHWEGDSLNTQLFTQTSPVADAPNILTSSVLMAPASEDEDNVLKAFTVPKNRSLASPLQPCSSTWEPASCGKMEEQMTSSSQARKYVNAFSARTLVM

Experiment [5] deals with Nuclear respiratory factor 1 (Homo sapiens) (UniProt Q16656). In words: ATG_NRF1_CIS: Attagene CIS-FACTORIAL HepG2 Assay for human Nuclear Respiratory Factor 1 (NRF1) Orphan Gene (AID 2282987). The settings on record: HepG2 NRF1 cis-element reporter, Attagene multiplex; actives raise or lower the signal. An outline of the steps: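 Using DMSO as baseline, gain- or loss-of-signal was fitted for reporter mRNA levels in HepG2 cells transiently transfected with cis-regulated reporter units. Samples were taken 24 h after dosing and read by RT-PCR with capillary electrophoresis.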
Chain of Nuclear respiratory factor 1 (Homo sapiens) (Q16656 whole entry, looked up): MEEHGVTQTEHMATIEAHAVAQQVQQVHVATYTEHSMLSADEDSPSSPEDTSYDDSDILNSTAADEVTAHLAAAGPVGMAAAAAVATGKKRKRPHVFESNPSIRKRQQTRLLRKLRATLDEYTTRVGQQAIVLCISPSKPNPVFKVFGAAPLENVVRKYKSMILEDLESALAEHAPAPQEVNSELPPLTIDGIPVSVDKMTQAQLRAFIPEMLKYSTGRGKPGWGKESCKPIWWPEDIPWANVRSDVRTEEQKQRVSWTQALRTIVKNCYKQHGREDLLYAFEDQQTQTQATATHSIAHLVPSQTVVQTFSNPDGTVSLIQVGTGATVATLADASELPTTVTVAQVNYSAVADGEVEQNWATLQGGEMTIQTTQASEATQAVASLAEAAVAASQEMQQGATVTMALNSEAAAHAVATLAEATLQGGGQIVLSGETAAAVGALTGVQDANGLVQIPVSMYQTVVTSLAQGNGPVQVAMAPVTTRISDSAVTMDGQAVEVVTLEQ

Experiment [6] in a line: ATG_NFI_CIS: Attagene CIS-FACTORIAL HepG2 Assay for human Nuclear Factor I (NFI) (AID 2282989). The conditions noted are these: HepG2 cis-regulatory reporter, NFI response element transcription; actives raise or lower the signal. The gist of the method:
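Transient MRTU transfection of HepG2 → 24 h chemical dosing → total RNA, oligo(dT) RT → PCR, 6-FAM primer extension, HpaI cut → capillary electrophoresis. Endpoint fitted bidirectionally relative to DMSO.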

Experiment [7] deals with Myc proto-oncogene protein (Homo sapiens) (UniProt P01106). In words: ATG_Myc_CIS: Attagene CIS-FACTORIAL HepG2 Assay for human Myelocytomatosis (Myc) Proto-Oncogene Transcription Factor (AID 2282990). The settings on record: HepG2, Attagene cis-reporter transcription factor activity; actives raise or lower the signal. An outline of the steps: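 Read-out: fluorescent reporter mRNA fragments resolved by capillary electrophoresis after RT-PCR. Human HepG2 liver cells carried transfected cis-element reporter units and were dosed for 24 h. Gain or loss of signal fitted relative to DMSO baseline.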
Chain of Myc proto-oncogene protein (Homo sapiens) (P01106 whole entry, looked up, the tested form may be a part): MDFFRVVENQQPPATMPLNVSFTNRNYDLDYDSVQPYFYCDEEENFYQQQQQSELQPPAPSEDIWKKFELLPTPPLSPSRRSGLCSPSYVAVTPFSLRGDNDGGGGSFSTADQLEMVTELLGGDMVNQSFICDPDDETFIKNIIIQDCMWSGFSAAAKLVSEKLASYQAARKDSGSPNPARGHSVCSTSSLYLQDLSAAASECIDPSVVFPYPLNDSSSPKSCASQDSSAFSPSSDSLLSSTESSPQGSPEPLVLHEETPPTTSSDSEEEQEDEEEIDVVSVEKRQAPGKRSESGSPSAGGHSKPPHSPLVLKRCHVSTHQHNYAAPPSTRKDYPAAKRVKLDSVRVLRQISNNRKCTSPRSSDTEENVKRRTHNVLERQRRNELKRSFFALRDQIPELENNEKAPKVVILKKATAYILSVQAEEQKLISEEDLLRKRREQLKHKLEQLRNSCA

Experiment [8] can be described thus: ATG_NF_kB_CIS: Attagene CIS-FACTORIAL HepG2 Assay for human Nuclear Factor Kappa B (NF-kB) (AID 2282991). The conditions noted are these: HepG2 Attagene cis-factorial NF-kB reporter mRNA; actives raise or lower the signal. An outline of the steps:
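Endpoint from a 52-component multiplexed HepG2 reporter panel: cis-regulated transcription units transiently transfected, 24 h dosing, reporter mRNA quantified by RT-PCR and capillary electrophoresis, scored as increase or decrease against DMSO.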

Experiment [9] is described as follows: ATG_NRF2_ARE_CIS: Attagene CIS-FACTORIAL HepG2 Assay for human Nuclear Factor Erythroid 2 Related Factor 2 (NFR2) response to Antioxidant Response Elements (ARE) (AID 2282992).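 As to AC50: reporter mRNA level measured by RT-PCR and capillary electrophoresis fluorescence.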 The settings on record: HepG2 Attagene ARE/NRF2 reporter, transcription factor activity; actives raise or lower the signal. An outline of the steps: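 HepG2 cells transiently transfected with multiplexed cis-regulated reporter transcription units measure endogenous transcription factor activity. Reporter mRNA at 24 h is quantified by RT-PCR, fluorescent labelling and capillary electrophoresis, with bidirectional fitting relative to DMSO.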

Experiment [10] in a line: ATG_Oct_MLP_CIS: Attagene CIS-FACTORIAL HepG2 Assay for human Octamer-Binding Transcription Factor (Oct) (AID 2282993). The conditions noted are these: HepG2 Attagene cis-factorial Oct reporter, mRNA; actives raise or lower the signal. An outline of the steps:
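Transient MRTU transfection of HepG2 → 24 h compound treatment → RNA isolation, reverse transcription, PCR → 6-FAM primer extension, HpaI digest → capillary electrophoresis. Activity fitted both directions against DMSO.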

The target of experiment [11] is Cellular tumor antigen p53 (Homo sapiens) (UniProt P04637). In words: ATG_p53_CIS: Attagene CIS-FACTORIAL HepG2 Assay for human p53 Transcription Factor (AID 2282994). The conditions noted are these: HepG2 p53 cis-element reporter, Attagene mRNA; actives raise or lower the signal. The gist of the method: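 HepG2 cells transiently transfected with multiplexed cis-regulated reporter transcription units read endogenous TF activity. After 24 h compound exposure, reporter mRNA was quantified by RT-PCR, fluorescent labelling, HpaI digestion and capillary electrophoresis; bidirectional fits versus DMSO baseline.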
Chain of Cellular tumor antigen p53 (Homo sapiens) (P04637 whole entry, looked up): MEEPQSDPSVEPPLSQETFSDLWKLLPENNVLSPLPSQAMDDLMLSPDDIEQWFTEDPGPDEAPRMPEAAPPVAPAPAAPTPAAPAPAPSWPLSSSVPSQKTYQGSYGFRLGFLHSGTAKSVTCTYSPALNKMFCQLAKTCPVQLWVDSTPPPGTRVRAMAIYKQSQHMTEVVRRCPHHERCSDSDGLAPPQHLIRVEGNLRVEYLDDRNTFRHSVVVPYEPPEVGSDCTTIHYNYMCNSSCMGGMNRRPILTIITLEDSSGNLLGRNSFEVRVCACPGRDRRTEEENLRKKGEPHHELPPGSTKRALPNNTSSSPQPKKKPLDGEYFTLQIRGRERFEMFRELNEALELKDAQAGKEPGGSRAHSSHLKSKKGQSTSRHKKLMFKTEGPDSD

Experiment [12] can be described thus: BSK_3C_VCAM1: BioMAP Diversity Plus: 3C Assay for Vascular cell adhesion molecule 1 (VCAM1) Biomarker Activity (AID 2282999). The conditions noted are these: BioMAP 3C HUVEC, VCAM1 ELISA, cytokine-stimulated; actives raise or lower the signal. The gist of the method: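 Human umbilical vein endothelial cells (3C system), biomarker read by ELISA 24 h after dosing; bidirectional fit against DMSO baseline. Cytotoxicity tracked by SRB total-protein staining in parallel cultures at biomarker time.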
For orientation: An ELISA detects its analyte on a solid surface through an enzyme-linked reagent.

A short description of experiment [13]: BSK_4H_Eotaxin3: BioMAP Diversity Plus: 4H Assay for Eotaxin 3 Biomarker Activity (AID 2283000).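 As to outcome: CCL26 protein level quantified by ELISA in parallel with SRB cytotoxicity check.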 The settings on record: primary human endothelial cells (HUVEC); actives raise or lower the signal. The gist of the method: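 Human umbilical vein endothelial cells (BSK_4H system) dosed with test chemical; Eotaxin-3 (CCL26) measured by ELISA 24 h after dosing. Bidirectional curve fitting relative to DMSO negative control as baseline.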

Experiment [14] deals with human Peroxisome Proliferator-activated Receptor alpha (PPARa), PPARA (gene 5465) (UniProt Q07869). In words: ATG_PPARa_TRANS: Attagene TRANS-FACTORIAL HepG2 Assay for human Peroxisome Proliferator-activated Receptor alpha (PPARa) (AID 2283001; active = hit-call score of the fitted dose curve at least 0.9, where 1 is the maximum). An outline of the steps:
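Measures transcriptional activity of an exogenous chimeric PPARa-Gal4 protein in transiently transfected HepG2 cells after 24 h dosing. Reporter mRNA quantified via RT-PCR and capillary electrophoresis; DMSO served as negative control.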

The target of experiment [15] is Oxysterols receptor LXR-alpha (Homo sapiens) (UniProt Q13133). In words: ATG_LXRa_TRANS: Attagene TRANS-FACTORIAL HepG2 Assay for human Liver X Receptor alpha (LXRa) (AID 2282980; active = hit-call score of the fitted dose curve at least 0.9, where 1 is the maximum). The conditions noted are these: HepG2 Attagene TRANS reporter, LXRa transactivation. An outline of the steps:
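Chemical-induced reporter mRNA measured by RT-PCR with fluorescent labelling and capillary electrophoresis after 24 h dosing of transiently transfected HepG2 cells expressing exogenous NR-Gal4 chimeras; increases scored against DMSO baseline.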

Experiment [16] in a line: BSK_3C_TissueFactor: BioMAP Diversity Plus: 3C Assay for Tissue Factor Biomarker Activity (AID 2282997). The settings on record: BioMAP 3C HUVEC, tissue factor biomarker readout; actives raise or lower the signal. An outline of the steps:
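Dosing of human umbilical vein endothelial cells preceded a 24 h incubation. Tissue Factor was then read by ELISA, with increases and decreases both scored relative to DMSO controls.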

The target of experiment [17] is Oxysterols receptor LXR-beta (Homo sapiens) (UniProt P55055). In words: ATG_LXRb_TRANS: Attagene TRANS-FACTORIAL HepG2 Assay for human Liver X Receptor beta (LXRb) (AID 2282981; active = hit-call score of the fitted dose curve at least 0.9, where 1 is the maximum). The settings on record: HepG2 Attagene TRANS GAL4-LXRb reporter, mRNA. An outline of the steps:
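Gain-of-signal mRNA reporter endpoint, DMSO as negative control. Transiently transfected HepG2 cells carrying the NR-Gal4 chimera and GAL4-UAS reporter units were treated 24 h; transcripts quantified by RT-PCR and capillary electrophoresis fluorescence.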

Experiment [18] in a line: BSK_3C_uPAR: BioMAP Diversity Plus: 3C Assay for Urokinase-type plasminogen activator receptor (uPAR) Biomarker Activity (AID 2282998). The settings on record: BioMAP 3C HUVEC, uPAR biomarker ELISA; actives raise or lower the signal. The gist of the method:
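ELISA readout of uPAR on human vascular endothelium (umbilical vein primary cells), taken 24 h after chemical dosing. Increases and decreases are both fitted relative to DMSO vehicle.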

In experiment [19] the target is Glucocorticoid receptor (Homo sapiens) (UniProt P04150). In words: ATG_GR_TRANS: Attagene TRANS-FACTORIAL HepG2 Assay for human Glucocorticoid Receptor (GR) (AID 2282978; active = hit-call score of the fitted dose curve at least 0.9, where 1 is the maximum;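 also: activators score as hits since higher reporter transcript over DMSO is fitted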). The conditions noted are these: HepG2 Attagene TRANS GR reporter, mRNA transcription. The gist of the method:
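Exogenous NR-GAL4 fusion activity was assessed through induced GAL4-UAS reporter transcripts in transfected human HepG2 cells, quantified after 24 h by RT-PCR and fluorescent capillary electrophoresis with DMSO as baseline.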

SMILES strings stand for the structures. Results filed as inconclusive are left out. The source made the active and inactive calls. The calls were made as follows, unless noted: active = hit-call score of the fitted dose curve at least 0.9, where 1 is the maximum; inactive = score below 0.9.

Chain of Bile acid receptor (Homo sapiens) (Q96RI1 whole entry, looked up, the tested form may be a part): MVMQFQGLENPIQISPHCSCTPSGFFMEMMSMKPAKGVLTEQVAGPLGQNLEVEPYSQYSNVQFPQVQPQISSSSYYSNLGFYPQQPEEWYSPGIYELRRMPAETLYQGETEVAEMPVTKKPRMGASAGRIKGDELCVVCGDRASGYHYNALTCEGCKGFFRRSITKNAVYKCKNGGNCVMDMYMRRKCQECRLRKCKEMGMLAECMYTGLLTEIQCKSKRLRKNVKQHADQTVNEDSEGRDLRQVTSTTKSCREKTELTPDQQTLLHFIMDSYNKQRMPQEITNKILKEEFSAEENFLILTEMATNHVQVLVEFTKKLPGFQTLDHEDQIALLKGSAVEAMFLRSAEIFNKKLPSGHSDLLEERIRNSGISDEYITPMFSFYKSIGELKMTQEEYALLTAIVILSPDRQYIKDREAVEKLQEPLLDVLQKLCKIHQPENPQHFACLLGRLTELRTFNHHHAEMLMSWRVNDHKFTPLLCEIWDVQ
Chain of human Peroxisome Proliferator-activated Receptor alpha (PPARa), PPARA (gene 5465) (Q07869 whole entry, looked up, the tested form may be a part): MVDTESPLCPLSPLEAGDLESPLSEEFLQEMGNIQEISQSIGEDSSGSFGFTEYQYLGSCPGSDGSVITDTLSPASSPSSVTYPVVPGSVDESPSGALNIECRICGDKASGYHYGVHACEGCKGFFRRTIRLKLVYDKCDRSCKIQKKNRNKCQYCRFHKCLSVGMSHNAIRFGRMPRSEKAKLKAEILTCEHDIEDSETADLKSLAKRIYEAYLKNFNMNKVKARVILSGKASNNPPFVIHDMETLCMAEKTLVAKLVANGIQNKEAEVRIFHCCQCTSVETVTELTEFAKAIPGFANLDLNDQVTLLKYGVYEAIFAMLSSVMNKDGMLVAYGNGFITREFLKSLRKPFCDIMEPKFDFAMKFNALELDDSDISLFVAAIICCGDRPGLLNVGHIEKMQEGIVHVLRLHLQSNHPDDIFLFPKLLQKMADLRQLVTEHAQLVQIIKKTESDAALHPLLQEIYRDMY
Chain of Oxysterols receptor LXR-alpha (Homo sapiens) (Q13133 whole entry, looked up, the tested form may be a part): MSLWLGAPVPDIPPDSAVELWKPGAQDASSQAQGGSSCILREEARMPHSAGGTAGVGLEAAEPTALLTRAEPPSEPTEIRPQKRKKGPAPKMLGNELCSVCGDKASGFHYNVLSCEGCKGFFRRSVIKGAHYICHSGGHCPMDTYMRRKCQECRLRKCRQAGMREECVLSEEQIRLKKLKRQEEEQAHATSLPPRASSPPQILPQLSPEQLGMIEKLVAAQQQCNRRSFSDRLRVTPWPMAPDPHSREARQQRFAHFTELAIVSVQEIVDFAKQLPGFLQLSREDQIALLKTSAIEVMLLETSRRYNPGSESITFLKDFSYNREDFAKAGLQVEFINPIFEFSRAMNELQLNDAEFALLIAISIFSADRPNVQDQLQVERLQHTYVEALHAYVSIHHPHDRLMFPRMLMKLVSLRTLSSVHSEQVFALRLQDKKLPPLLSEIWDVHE
Chain of Oxysterols receptor LXR-beta (Homo sapiens) (P55055 whole entry, looked up, the tested form may be a part): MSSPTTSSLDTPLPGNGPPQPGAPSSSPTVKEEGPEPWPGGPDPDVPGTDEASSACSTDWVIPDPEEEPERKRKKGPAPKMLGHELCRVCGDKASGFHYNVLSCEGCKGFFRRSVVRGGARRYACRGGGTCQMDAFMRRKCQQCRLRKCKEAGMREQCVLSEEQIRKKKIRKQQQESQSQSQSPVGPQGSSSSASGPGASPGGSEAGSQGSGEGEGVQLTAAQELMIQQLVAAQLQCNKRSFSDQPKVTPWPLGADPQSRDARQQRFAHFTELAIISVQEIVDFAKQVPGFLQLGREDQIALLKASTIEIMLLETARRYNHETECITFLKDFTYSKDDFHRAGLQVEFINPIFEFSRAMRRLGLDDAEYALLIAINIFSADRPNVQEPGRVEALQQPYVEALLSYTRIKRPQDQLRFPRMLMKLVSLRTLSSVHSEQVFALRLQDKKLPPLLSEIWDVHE
Chain of Glucocorticoid receptor (Homo sapiens) (P04150 whole entry, looked up, the tested form may be a part): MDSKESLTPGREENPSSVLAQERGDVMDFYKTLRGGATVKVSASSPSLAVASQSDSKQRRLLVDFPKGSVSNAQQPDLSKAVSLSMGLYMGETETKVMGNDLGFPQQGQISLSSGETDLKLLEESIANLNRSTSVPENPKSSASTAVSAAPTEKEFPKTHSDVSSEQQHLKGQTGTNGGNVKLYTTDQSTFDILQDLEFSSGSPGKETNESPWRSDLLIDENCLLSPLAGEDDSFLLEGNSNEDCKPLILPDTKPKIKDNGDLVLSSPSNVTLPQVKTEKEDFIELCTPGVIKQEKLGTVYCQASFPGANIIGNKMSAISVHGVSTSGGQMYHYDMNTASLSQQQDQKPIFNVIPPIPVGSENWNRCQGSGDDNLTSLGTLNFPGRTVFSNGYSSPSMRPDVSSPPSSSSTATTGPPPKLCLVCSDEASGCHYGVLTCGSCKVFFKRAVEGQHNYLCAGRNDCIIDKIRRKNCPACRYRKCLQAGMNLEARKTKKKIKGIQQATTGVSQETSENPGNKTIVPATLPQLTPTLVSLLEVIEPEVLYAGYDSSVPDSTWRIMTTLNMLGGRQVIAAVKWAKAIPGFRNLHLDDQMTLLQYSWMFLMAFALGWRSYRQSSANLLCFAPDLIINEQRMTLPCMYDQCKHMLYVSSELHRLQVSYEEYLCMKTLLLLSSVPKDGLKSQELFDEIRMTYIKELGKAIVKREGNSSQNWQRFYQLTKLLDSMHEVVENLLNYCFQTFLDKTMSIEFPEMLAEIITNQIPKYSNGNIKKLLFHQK

Regarding `CCCCCCCCn1sccc1=O`, the compound was called inactive in [1], in [2], in [3], in [9] and in experiment [14]. The AC50 (usually the midpoint of the concentration-response curve, whichever way the signal moves) is 11.6 µM (active) in [4]; 16.5 µM (active) in experiment [5]; 17.2 µM (active) in experiment [6]; 17.5 µM (active) in [7]; 21.1 µM (active) in [8]; 15.9 µM (active) in experiment [10]. Besides, the AC50 was 19.9 µM (active) in experiment [11], 9.3 µM (active) in experiment [12] and 9.13 µM (active) in experiment [13].
Consider `CN(C)c1ccc(C(=O)c2ccc(N(C)C)cc2)cc1`, for which the result in [1], in experiment [15], in [3], in [4], in experiment [5] and in experiment [6] was inactive. For the same compound, the result in experiment [7], in [8], in experiment [9], in experiment [10], in experiment [11] and in experiment [16] was inactive. Also, the outcome in experiment [12], in experiment [13] and in experiment [14] was inactive.
For the compound `O=[N+]([O-])C(Br)(CO)CO`, the result in [1], in experiment [15], in experiment [2], in experiment [3], in [4] and in experiment [6] was inactive. Further, the compound was classed as inactive in [8], in experiment [9] and in experiment [14]. Besides, the AC50 in [17] is 9.14 nM (active); in [5], 162 µM (active); in experiment [7], 74.6 µM (active); in [10], 156 µM (active); in [16], 27.1 µM (active); in experiment [18] it was 30.5 µM (active). The values for the AC50 in [12] and in experiment [13] were 31.1 µM (active) and 27.7 µM (active), respectively.
`O=C(Nc1ccccc1)c1ccccc1I`: the compound was classed as inactive in experiment [19], in experiment [2], in [3], in experiment [4], in experiment [5] and in [6]. Besides, the outcome in experiment [7], in [8], in experiment [10], in [18], in experiment [12] and in experiment [13] was inactive. In addition, the AC50 in experiment [9] is 20.3 µM (active).

The record behind these values is PubChem BioAssay (EPA / NIEHS).
